SARS PLpro yeast-1: inhibitors of SARS-CoV papain-like protease in yeast. S. cerevisiae expressing SARS-CoV PLpro, growth rescue. Potency, µM (highest dose often 32.9 µM), most hits filed as activators. 330,000 compounds, 0.19% hits; calls by dose curve; further: nearly all actives have a fitted effect of over 55% in size
Sm TGR inh: S. mansoni TGR enzyme inhibition; purified TGR, DTNB reduction, TNB absorbance 405 nm; Potency, µM (highest dose often 114 µM), usual class: inhibitors; 360,000 compounds, 3% hits; AID 485364; active means well fitted inhibition curve with a large enough effect; inconclusive means small, poorly fitted or top-dose-only effect; inactive means no such curve, though single readings can be large or run the other way; further: nearly all actives have a fitted effect of over 60% in size
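TGR 20 nM + NADPH 100 uM (dispensed conc.), cpd preinc 15 min RT; start with NADPH (500 uM addition) then DTNB (15 mM addition). Kinetic TNB absorbance, 405 nm filter. Four-parameter Hill fit across titration.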
SARS PLpro yeast-2: Inhibits SARS-CoV PLP in yeast, hit validation | AID 652038 | shares compounds with SARS PLpro yeast-1 | 1,000 compounds, 19% hits | yeast expressing SARS-CoV PLpro, growth phenotype rescue | calls only; call rule not given here
Of the large screens only hits and unclear results are named; the others gave an inactive call (follow-up assays come after a bar, where shown). A selection: hits, their analogues and other compounds. The true share with any hit is near 3%.

CC(=O)N/C(=C\c1cccc([N+](=O)[O-])c1)C(=O)NC1CCCCC1	SARS PLpro yeast-1 inconclusive | SARS PLpro yeast-2 inactive
Cc1ccc2c(c1)c(=O)c(C(=O)c1ccc3c(c1)OCO3)cn2Cc1ccc(Cl)cc1	none (no result: SARS PLpro yeast-1)
Cc1cccc(NC(=O)CSc2nnc(Cn3cnc4ccccc43)o2)c1	SARS PLpro yeast-1 18µM | SARS PLpro yeast-2 inactive
COc1ccc(C2CC(c3ccco3)n3ncnc3N2)cc1 (centres undefined)	none
Cc1ccc(Cn2c(=O)c3ccccc3n3c(-c4cccc(O)c4)nnc23)cc1	none (no result: SARS PLpro yeast-1)
CC1=C(C(=O)Nc2ccccc2)C(c2ccccc2)n2nc(-c3ccco3)nc2N1 (centres undefined)	none (no result: SARS PLpro yeast-1)
COc1cccc(CN(C(=O)c2ccco2)C2CCS(=O)(=O)C2)c1 (centres undefined)	none
COc1ccc(Cn2c(=O)c3ccccc3n3c(-c4ccc(C)cc4)nnc23)cc1	none (no result: SARS PLpro yeast-1)
O=c1cc(C(F)(F)F)c2cc3c4c(c2o1)CCCN4CCC3	none
c1ccc(C2OCCN3CCCCC23)cc1 (centres undefined)	none
COc1ccccc1CNC(=O)C1CCCC1	none
CC1CCCC(NC(=O)NC(=O)CCl)C1C (centres undefined)	SARS PLpro yeast-1 inconclusive, Sm TGR inh 2.8µM | SARS PLpro yeast-2 active
O=C(Nc1ccc(F)cc1)c1cccc(N2CCCS2(=O)=O)c1	none (no result: SARS PLpro yeast-1)
CCN(C(=O)CSc1nc2ccccc2n1CC(=O)Nc1cccc(C#N)c1)c1ccccc1	none (no result: SARS PLpro yeast-1)
Fc1ccccc1N1CCN(c2nnc(C(F)(F)F)c3nnn(Cc4ccccc4)c23)CC1	none (no result: SARS PLpro yeast-1)
Cc1nn(CC(=O)NCc2ccccc2Br)c(=O)c2cc3occc3n12	none (no result: SARS PLpro yeast-1)
Cc1ccccc1NC(=O)/C(=C\c1cccs1)NC(=O)c1ccco1	SARS PLpro yeast-1 inconclusive | SARS PLpro yeast-2 inactive
O=[N+]([O-])c1ccc(Cl)cc1Sc1nc2ccccc2o1	none
COC(=O)c1cc2oc(C)cc2n1CC(=O)Nc1ccc(C(C)C)cc1	none (no result: SARS PLpro yeast-1)
COc1ccccc1C(=O)Nc1cccc(OCc2cc(=O)n3c4c(sc3n2)CCCC4)c1	none (no result: SARS PLpro yeast-1)
CCCCOc1cccc(C(=O)Nc2sc3c(c2C(=O)OCC)CCCC3)c1	none (no result: SARS PLpro yeast-1)
Cc1cccc(N2C(=O)CSC23C(=O)N(CC(=O)NCc2ccccc2Cl)c2ccccc23)c1 (centres undefined)	none (no result: SARS PLpro yeast-1)
CCOc1ccccc1NC(=O)C(=O)NCCc1sc(-c2cccc(F)c2)nc1C	none (no result: SARS PLpro yeast-1)
COc1ccc(NCN2C(=O)CCC2=O)cc1	SARS PLpro yeast-1 inconclusive | SARS PLpro yeast-2 inactive
CCNC(=S)Nc1ccc2cn[nH]c2c1	none
COC(=O)/C(C(C)=O)=C(\C=C\N(C)C)N(C)C	none
Cc1ccc(CN2CCN(/N=C/c3sccc3C)CC2)c(C)c1	SARS PLpro yeast-1 11µM | SARS PLpro yeast-2 inactive
Cc1cc(Cl)ccc1NC(=O)CN1C(=O)COc2ccc(S(=O)(=O)N3CCC(C)CC3)cc21	none (no result: SARS PLpro yeast-1)
Fc1ccccc1OCCCCCCN1CCCC1	none
CN(CC1CCCO1)S(=O)(=O)c1ccc(C(=O)Nc2ccc(S(N)(=O)=O)cc2)cc1 (centres undefined)	SARS PLpro yeast-1 0.4µM | SARS PLpro yeast-2 inactive
CC(=O)Cc1nsc(NC(=O)c2ccc(COc3ccccc3Cl)o2)n1	none
O=C(/C=C/c1ccccc1)Nc1cccnc1	none
CC1CC(=O)N(CC(=O)Nc2ccc(F)cc2F)c2ccccc2S1 (centres undefined)	none (no result: SARS PLpro yeast-1)
COc1cc(CNCC(C)C)c(Br)cc1OCC(=O)NCc1ccccc1	SARS PLpro yeast-1 inconclusive, Sm TGR inh 28µM | SARS PLpro yeast-2 inactive
CCc1cccc(NC(=O)c2cnc(SC)nc2-c2ccccc2)c1	none (no result: SARS PLpro yeast-1)
Cn1nnnc1SCCCNCc1ccc(-c2ccc(F)c(Cl)c2)o1	none (no result: SARS PLpro yeast-1)
Cc1ccc(C)c(/C=N/NC(=S)NC(C)C)c1	SARS PLpro yeast-1 7.1µM | SARS PLpro yeast-2 inconclusive
CC1CCN(c2ccc(NC(=O)c3ccc(Br)o3)cc2)CC1	none
O=S(=O)(NCCc1csc2nc(-c3ccc(F)cc3)nn12)c1ccc2c(c1)OCCO2	none (no result: SARS PLpro yeast-1)
NS(=O)(=O)c1ccc(NC(=O)CN2C(=O)COc3ccc(Cl)cc32)cc1	none (no result: SARS PLpro yeast-1)
O=S(=O)(c1ccccc1)c1nc(-c2ccccc2Cl)oc1NCCCN1CCOCC1	none (no result: Sm TGR inh)
CC(NC(=O)Cn1ncc2c3ccccc3n(Cc3ccc(F)cc3)c2c1=O)c1ccccc1 (centres undefined)	none (no result: SARS PLpro yeast-1)
O=C1c2cccc3cccc(c23)C(=O)N1c1nccs1	none
COc1cc(OC)c(OC)cc1/C=C/c1nc2cc3ccccc3cc2c(=O)n1-c1ccc(F)cc1F	none (no result: SARS PLpro yeast-1)
COc1ccccc1CNC(=O)c1nnn(CC(=O)Nc2c(C)cccc2C)c1N	none (no result: SARS PLpro yeast-1)
O=C(c1ccccc1)N1CCN(c2n[nH]c(=O)[nH]c2=O)CC1	none
COC/C=C/C1=CC2=CC(=O)C(C)(OC(=O)c3cnc4ccccc4n3)C(=O)C2=CN1Cc1ccccc1 (centres undefined)	Sm TGR inh inconclusive
Cc1cccc(NC(=O)Cn2c(=O)n(Cc3ccccc3)c(=O)c3oc4ccccc4c32)c1C	none (no result: SARS PLpro yeast-1)
O=C1NCCCC1C(=O)N/N=C/c1ccccc1 (centres undefined)	SARS PLpro yeast-1 inconclusive | SARS PLpro yeast-2 inactive
CCc1ccc(C(=O)c2cn(CC(=O)Nc3ccc4c(c3)OCO4)c3cc(OC)c(OC)cc3c2=O)cc1	none (no result: SARS PLpro yeast-1)
N#Cc1ccc(CSc2nnc(-c3ccc(Br)cc3)o2)cc1	none (no result: SARS PLpro yeast-1)
CCn1cc(CN2CCC(C(=O)Nc3cccc(-c4cccc(OC)c4)c3)CC2)c(C)n1	SARS PLpro yeast-1 inconclusive | SARS PLpro yeast-2 inactive
Cc1ccc(C(=O)NC2(C(F)(F)F)C(=O)Nc3c2c(=O)[nH]c(=O)n3CCc2ccccc2)cc1 (centres undefined)	none (no result: SARS PLpro yeast-1)
Cc1ccc(C(=O)NC2(C(F)(F)F)N=C(c3ccccc3)N(C3CCCCC3)C2=O)cc1 (centres undefined)	none (no result: SARS PLpro yeast-1)
O=C(NCc1cccs1)c1cc(-c2cccs2)on1	none
CCOc1ccc(N2C(=O)CC(SC(=NC)Nc3ccc4c(c3)OCO4)C2=O)cc1 (centres undefined)	SARS PLpro yeast-1 inconclusive | SARS PLpro yeast-2 inconclusive
O=C(NCCOC(=O)c1ccccc1)c1ccc([N+](=O)[O-])cc1	none
O=C(O)c1c(-c2ccccc2)oc2ccc(OCc3ccc(Cl)c(Cl)c3)cc12	none (no result: SARS PLpro yeast-1)
O=C(O)c1cccc(COc2ccccc2Cl)c1	none
O=C(NCc1cccnc1)c1ccc(CS(=O)(=O)Cc2ccc(Cl)cc2)o1	Sm TGR inh inconclusive
O=C(NCc1ccco1)c1cc(-c2cccc(Cl)c2)on1	none
CCN(CC)S(=O)(=O)c1cc(C(=O)OCC(=O)Nc2c(F)cccc2F)ccc1F	SARS PLpro yeast-1 inconclusive | SARS PLpro yeast-2 inactive
Cc1ccc(NC(=O)CCNS(=O)(=O)c2ccccc2)cc1S(=O)(=O)N1CCOCC1	none
CCOc1cc(-c2nc(-c3ccc(-c4ccc(OC)cc4)nc3OC)no2)cc(OCC)c1OCC	none (no result: SARS PLpro yeast-1)

Bioassay records: PubChem BioAssay, National Center for Advancing Translational Sciences (NCATS)
